{
  "source": "PubChem BioAssay AID1671202",
  "about": "(University of Kansas High Throughput Screening Laboratory, 2021)",
  "note": "Screen size: about 190,000 compounds; about 6,900 (3.6%) were called active. Rule as the data show it: active = inhibition above about 50%; inactive = the rest. What follows is part of a selection rich in actives, with near analogues and random picks from the rest.",
  "data": [
    {"target": "Huntingtin (Homo sapiens) (UniProt P42858)", "sequence (P42858 whole entry, looked up, stated change not applied)": "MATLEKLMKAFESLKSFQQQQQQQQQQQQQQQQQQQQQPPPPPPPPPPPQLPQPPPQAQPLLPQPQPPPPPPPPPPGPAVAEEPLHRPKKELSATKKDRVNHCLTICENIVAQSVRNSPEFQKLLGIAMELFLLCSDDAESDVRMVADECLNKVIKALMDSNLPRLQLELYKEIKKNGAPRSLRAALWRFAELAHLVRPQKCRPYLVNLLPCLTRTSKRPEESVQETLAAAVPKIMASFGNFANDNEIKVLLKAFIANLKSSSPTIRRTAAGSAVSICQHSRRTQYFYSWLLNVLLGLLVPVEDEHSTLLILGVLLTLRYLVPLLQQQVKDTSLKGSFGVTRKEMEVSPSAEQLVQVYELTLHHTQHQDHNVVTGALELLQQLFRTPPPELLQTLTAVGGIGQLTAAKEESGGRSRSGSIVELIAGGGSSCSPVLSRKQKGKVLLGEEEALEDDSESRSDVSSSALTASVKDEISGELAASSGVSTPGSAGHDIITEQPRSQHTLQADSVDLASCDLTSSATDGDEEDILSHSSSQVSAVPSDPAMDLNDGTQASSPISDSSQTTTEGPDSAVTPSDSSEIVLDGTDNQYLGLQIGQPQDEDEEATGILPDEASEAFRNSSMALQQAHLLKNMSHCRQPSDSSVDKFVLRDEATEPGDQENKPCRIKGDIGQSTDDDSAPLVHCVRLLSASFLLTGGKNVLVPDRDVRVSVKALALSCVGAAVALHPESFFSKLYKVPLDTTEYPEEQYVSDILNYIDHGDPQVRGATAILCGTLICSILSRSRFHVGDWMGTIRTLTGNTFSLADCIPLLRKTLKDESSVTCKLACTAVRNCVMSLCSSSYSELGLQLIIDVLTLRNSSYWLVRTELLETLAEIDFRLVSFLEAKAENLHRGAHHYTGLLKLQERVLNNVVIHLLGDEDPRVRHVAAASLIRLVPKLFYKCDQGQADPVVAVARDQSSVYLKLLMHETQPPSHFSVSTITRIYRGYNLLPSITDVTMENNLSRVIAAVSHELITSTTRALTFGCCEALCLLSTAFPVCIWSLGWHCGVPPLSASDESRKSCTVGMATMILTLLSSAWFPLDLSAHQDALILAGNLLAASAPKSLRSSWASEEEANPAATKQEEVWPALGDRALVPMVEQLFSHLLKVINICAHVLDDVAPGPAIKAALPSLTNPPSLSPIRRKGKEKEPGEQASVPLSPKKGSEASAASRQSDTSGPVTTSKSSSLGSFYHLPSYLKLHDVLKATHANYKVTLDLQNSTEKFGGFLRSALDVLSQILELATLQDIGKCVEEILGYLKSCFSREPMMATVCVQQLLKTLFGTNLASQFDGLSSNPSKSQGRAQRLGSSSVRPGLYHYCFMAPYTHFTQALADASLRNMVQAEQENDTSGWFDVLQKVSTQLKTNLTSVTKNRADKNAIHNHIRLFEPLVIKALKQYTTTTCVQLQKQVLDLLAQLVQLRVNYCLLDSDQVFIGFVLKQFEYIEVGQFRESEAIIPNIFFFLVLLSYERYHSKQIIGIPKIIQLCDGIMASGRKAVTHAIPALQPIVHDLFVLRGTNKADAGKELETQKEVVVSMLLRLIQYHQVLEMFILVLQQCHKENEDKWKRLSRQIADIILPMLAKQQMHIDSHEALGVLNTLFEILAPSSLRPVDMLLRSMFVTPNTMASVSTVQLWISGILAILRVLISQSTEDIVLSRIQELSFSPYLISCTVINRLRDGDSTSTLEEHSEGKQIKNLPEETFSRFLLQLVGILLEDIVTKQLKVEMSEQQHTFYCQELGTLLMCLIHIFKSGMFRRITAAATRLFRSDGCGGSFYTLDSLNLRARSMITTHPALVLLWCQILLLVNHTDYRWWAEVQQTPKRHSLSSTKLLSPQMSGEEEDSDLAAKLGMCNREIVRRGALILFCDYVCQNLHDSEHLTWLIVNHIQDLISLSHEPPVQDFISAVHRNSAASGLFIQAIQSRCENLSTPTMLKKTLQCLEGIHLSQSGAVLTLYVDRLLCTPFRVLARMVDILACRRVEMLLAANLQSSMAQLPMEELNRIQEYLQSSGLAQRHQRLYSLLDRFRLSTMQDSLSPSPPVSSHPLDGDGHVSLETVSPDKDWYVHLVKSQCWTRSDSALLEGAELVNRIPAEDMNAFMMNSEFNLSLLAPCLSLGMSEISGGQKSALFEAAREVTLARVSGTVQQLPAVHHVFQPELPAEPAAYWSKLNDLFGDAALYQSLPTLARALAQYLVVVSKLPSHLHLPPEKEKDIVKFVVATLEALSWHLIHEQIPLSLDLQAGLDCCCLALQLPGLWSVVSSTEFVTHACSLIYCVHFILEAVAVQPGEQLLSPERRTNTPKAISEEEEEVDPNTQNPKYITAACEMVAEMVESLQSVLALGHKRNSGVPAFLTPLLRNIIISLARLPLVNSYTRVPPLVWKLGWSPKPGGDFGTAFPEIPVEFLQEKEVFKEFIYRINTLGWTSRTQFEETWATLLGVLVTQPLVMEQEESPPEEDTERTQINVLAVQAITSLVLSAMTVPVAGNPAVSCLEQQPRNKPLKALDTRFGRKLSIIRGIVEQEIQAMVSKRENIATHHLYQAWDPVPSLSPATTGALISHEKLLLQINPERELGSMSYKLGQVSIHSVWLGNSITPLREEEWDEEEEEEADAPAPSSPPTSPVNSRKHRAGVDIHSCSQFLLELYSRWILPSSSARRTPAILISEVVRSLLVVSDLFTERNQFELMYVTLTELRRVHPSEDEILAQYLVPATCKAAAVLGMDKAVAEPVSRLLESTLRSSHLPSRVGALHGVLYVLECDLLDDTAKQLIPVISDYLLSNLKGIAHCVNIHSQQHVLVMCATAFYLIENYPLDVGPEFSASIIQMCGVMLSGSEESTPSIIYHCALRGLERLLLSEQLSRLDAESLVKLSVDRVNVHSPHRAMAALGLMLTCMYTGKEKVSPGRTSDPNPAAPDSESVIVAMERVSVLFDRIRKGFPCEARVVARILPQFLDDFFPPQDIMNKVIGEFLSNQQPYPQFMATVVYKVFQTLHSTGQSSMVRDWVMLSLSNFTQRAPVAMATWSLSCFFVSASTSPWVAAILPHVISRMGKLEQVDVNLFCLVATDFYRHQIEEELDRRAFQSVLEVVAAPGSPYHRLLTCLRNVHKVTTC", "assay": "mutant huntingtin-calmodulin interaction inhibitors – biochemical, AlphaScreen, primary screen (AID 1671202);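 also: 0% = both proteins with DMSO and 100% = one protein alone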", "conditions": "AlphaScreen His-mHTT/GST-CaM binding, luminescence; at 15 µM, stronger effect = higher value", "values": [
      {"smiles": "Nc1c(C(=O)Nc2ccccc2I)sc2nc(-c3cccs3)ccc12", "inhibition": "-8% (inactive)"},
      {"smiles": "CC(=O)c1cccc(NC(=O)C2CCN(S(=O)(=O)c3ccc(Br)cc3)CC2)c1", "inhibition": "-1.7% (inactive)"},
      {"smiles": "COc1ccc(CN2CCc3nc(N4CCN(c5ncccn5)CC4)ncc3C2)cc1OC", "inhibition": "55.5% (active)"},
      {"smiles": "O=C1CC(c2ccccc2Cl)=Nc2ccccc2N1", "inhibition": "5% (inactive)"},
      {"smiles": "NCCN1C(=O)c2[nH]nc(-c3ccccc3)c2C1c1ccccc1", "note": "(stereo not drawn)", "inhibition": "9% (inactive)"},
      {"smiles": "COc1cc(NS(=O)(=O)c2ccc(Nc3nc(-c4cccnc4)cs3)cc2)nc(OC)n1", "inhibition": "25.8% (inactive)"},
      {"smiles": "COc1cc(C(c2cc3c(cc2O)OCO3)N2CCCC2)cc(OC)c1OC", "note": "(stereo not drawn)", "inhibition": "81.6% (active)"},
      {"smiles": "CNc1nccc(N2CCC(CC(=O)N3CCN(c4ccccc4)CC3)CC2)n1", "inhibition": "13.2% (inactive)"},
      {"smiles": "Fc1ccc(Nc2ncc3c(n2)CCN(Cc2ccccc2)C3)cc1", "inhibition": "-7.34% (inactive)"},
      {"smiles": "O=C1CCN(Cc2ccc([N+](=O)[O-])cc2)CCN1[C@H](CO)Cc1ccccc1", "inhibition": "6.4% (inactive)"},
      {"smiles": "COc1ccccc1NC(=O)Nc1nc(CC(=O)N2CCc3ccccc32)cs1", "inhibition": "14.7% (inactive)"},
      {"smiles": "CCCCN1CC(C)(C)[C@H](CC(=O)Nc2ccc(Br)cc2)C1=O", "inhibition": "-13.5% (inactive)"},
      {"smiles": "c1ccc2c(c1)CC1(CCCCC1)N=C2N1CCOCC1", "inhibition": "-5.33% (inactive)"},
      {"smiles": "CCCNc1cc(N2CCCC(CCC(=O)Nc3cccc(C)c3C)C2)ncn1", "note": "(stereo not drawn)", "inhibition": "-0.7% (inactive)"},
      {"smiles": "COc1cccc(C2C3=C(Nc4c2c(=O)n(C)c(=O)n4C)c2ccccc2C3=O)c1OC", "note": "(stereo not drawn)", "inhibition": "27% (inactive)"},
      {"smiles": "COc1ccc(-c2ccc(CN3C(CC(C)C)C(=O)N(Cc4cn(CC5CCCCC5)nn4)CCS3(=O)=O)cc2)cc1", "note": "(stereo not drawn)", "inhibition": "3.9% (inactive)"},
      {"smiles": "CN(C)CCn1c2c(c(SCC(=O)Nc3ccccc3C(F)(F)F)nc1=O)CCC2", "inhibition": "0% (inactive)"},
      {"smiles": "CC(=O)c1nc2sc(C)c(C)c2[nH]1", "inhibition": "-3.74% (inactive)"},
      {"smiles": "O=[N+]([O-])c1ccc(Oc2ccc(Cl)c3cccnc23)c(Cl)c1", "inhibition": "-1% (inactive)"},
      {"smiles": "CCOc1ccc(C2CC(c3ccc(Cl)cc3)Nc3nnnn32)cc1OC", "note": "(stereo not drawn)", "inhibition": "38% (inactive)"},
      {"smiles": "CC1CC(=O)N(c2ccc(NC3CCCC(C)C3C)c([N+](=O)[O-])c2)C1=O", "note": "(stereo not drawn)", "inhibition": "51% (active)"},
      {"smiles": "CN1CCc2cc(C(CNC(=O)C(=O)NCc3ccccc3Cl)N(C)C)ccc21", "note": "(stereo not drawn)", "inhibition": "53.3% (active)"},
      {"smiles": "CCCCOc1ccc(NC(=O)N(Cc2ccccn2)Cc2ccco2)cc1", "inhibition": "-0.5% (inactive)"}
    ]}
  ]
}
